From PubChem BioAssay come the findings set out here.

Molecules are shown by their SMILES. Unmarked numbers belong to inactive results. How the calls were made is not given here.

For orientation: inhibition means the change of the read-out against control, counted positive when it falls.

Sequence of Pantothenate synthetase (Mycobacterium tuberculosis (strain ATCC 25618 / H37Rv)) (P9WIL5 whole entry, looked up): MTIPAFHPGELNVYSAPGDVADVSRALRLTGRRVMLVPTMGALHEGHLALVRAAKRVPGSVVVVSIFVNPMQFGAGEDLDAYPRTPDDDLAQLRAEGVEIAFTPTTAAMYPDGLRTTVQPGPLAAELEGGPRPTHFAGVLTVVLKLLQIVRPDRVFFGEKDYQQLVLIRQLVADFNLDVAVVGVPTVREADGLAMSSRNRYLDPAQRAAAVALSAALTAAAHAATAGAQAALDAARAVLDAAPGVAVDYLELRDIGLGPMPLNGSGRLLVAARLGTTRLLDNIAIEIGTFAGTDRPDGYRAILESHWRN

This experiment addresses Pantothenate synthetase (Mycobacterium tuberculosis (strain ATCC 25618 / H37Rv)) (UniProt P9WIL5). The experiment in a line: Recombinant Mtb pantothenate synthetase (PanC) inhibitors, coupled enzyme, confirmatory (AID 375).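 Further: 0% = full reaction with vehicle and 100% = no enzyme background.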 Conditions: coupled enzyme assay; at 10 µM, active compounds read high.
For `COc1ccc(-c2coc3c(CN4CCCCC4)c(O)c(CN4CCCCC4)c(O)c3c2=O)cc1`, the inhibition was 0%.
Take `COc1ccccc1OC(=O)c1ccc2nsnc2c1`: the inhibition was 0%.
The same measure for `NC(=O)COC(=O)c1ccc(S(=O)(=O)N2CCCCCC2)cc1`: 0%; for `COc1ccc(-c2ccc(-c3noc(-c4cccs4)n3)c(OC)n2)cc1`: 0%; for `COc1ccc(Cl)cc1-c1n[nH]c(=S)o1`: 0%.
In the case of `CCOC(=O)C1CCCN(CCCc2ccccc2)C1` (stereo not given), the inhibition is 0%.
The same measure for `O=C(OCc1cccs1)c1ccccc1NS(=O)(=O)c1ccc2c(c1)OCCO2`: 0%.
In the case of `CCCNC(=O)c1ccccc1NC(=O)CN(c1ccccc1OCC)S(C)(=O)=O`, the inhibition was 0%.
Take `COCc1nnc(SCC(=O)NC(C)c2ccccc2)n1-c1ccccc1` (stereo not given): the inhibition is 4%.
Under `COc1nc(OC)nc(N2CCC(C(=O)NC3CCCCCC3)CC2)n1` stands 11%; under `COc1cc(N2C(=O)CSC23C(=O)Nc2ccccc23)cc(OC)c1OC` (stereo not given), 0%.
The same measure for `O=C(CSc1nnc(COc2ccc(Cl)cc2)o1)N1CCN(c2ccccc2)CC1`: 0%; for `CCn1c(=O)cc(OCC(=O)NC2CCCCC2)c2ccccc21`: 0%.
Under `COc1ccc(NC(=O)C(C)NS(=O)(=O)c2ccc(NC(C)=O)cc2)cc1Cl` (stereo not given) stands 9%.
Turning to `O=C(COC(=O)C1CCN(S(=O)(=O)c2cccs2)CC1)c1cc2ccccc2o1`, the inhibition is 0%.
Take `NC(=O)c1c(NC(=O)CN2CCCC2)sc2c1CCCC2`: the inhibition was 4%.
For the molecule `CC1CC(C)CN(CCCNC(=O)COc2cc(=O)n(C)c3ccccc23)C1` (stereo not given), the inhibition was 0%.
Under `COc1ccc(/C(O)=C2/C(=O)C(=O)N(CC3CCCO3)C2c2cccc(OC)c2)cc1` (stereo not given) stands 0%; under `CCCCc1nc(NCCNC(=O)c2ccco2)c(C#N)c2c1CSC(C)(C)C2`, 3%; under `COCCN(Cc1cc2cccc(C)c2[nH]c1=O)C(=O)c1ccccc1`, 0%.
On to `Cc1ccc(CN2CCN(C(=O)C3CCC3)CC2)cc1`, for which the inhibition is 3%.
Turning to `Cc1cccc(NCc2ccccc2O)c1`, the inhibition was 3%.
The same measure for `COC(=O)c1sc(NC(=O)COc2ccccc2OC)nc1C`: 0%.
Under `CCCCc1oc2ccccc2c1C(=O)c1cc(I)c(OCCN(CC)CC)c(I)c1` stands 8%; under `O=C(CSc1nnc(-c2ccc(Br)o2)n1Cc1ccccc1)c1ccccc1F`, 2%; under `C=C(C)Cn1c(N2CC(C)CC(C)C2)nc2c1c(=O)[nH]c(=O)n2C` (stereo not given), 0%.
Under `Cc1csc(SCCn2c(N3CCCC3)nc3c2c(=O)[nH]c(=O)n3C)n1` stands 0%.
Turning to `CN/C(=C/[N+](=O)[O-])NCCSCc1ccc(CN(C)C)o1`, the inhibition is 4%.
The same measure for `CCCN(CCC)CCNC(=O)c1cc2c(=O)n(C)c3ccccc3c2n1C`: 0%; for `CCCOc1cccc(C2/C(=C(/O)c3ccccc3)C(=O)C(=O)N2CCN(C)C)c1` (stereo not given): 0%.
As to `Cc1cc(C(=O)N2CCN(c3ncccn3)CC2)cs1`, the inhibition was 4%.
The same measure for `CCC1CCCCN1C(=O)CSc1nnc(-c2ccc(OC)cc2)o1` (stereo not given): 0%; for `O=C(OCc1ccc2c(c1)OCO2)c1ccc(S(=O)(=O)N2CCCCC2)cc1`: 0%.
Take `O=C(c1ccccc1Oc1nnnn1-c1ccccc1)N1CCOCC1`: the inhibition was 0%.
As to `CC(C)C(CO)NC(=O)CC(=O)NC(CO)C(C)C` (stereo not given), the inhibition was 2%.
`CC12CN3CC(C)(CN(C1)C3c1ccc(Cl)cc1Cl)C2=O` (stereo not given): the inhibition was 0%.
Under `COc1ccc(-c2nc(CSCC(=O)N3CCc4ccccc4C3)c(C)o2)cc1OC` stands 0%; under `C=CCOc1cccc(C2/C(=C(\O)c3ccc(F)cc3)C(=O)C(=O)N2CCN(C)C)c1` (stereo not given), 0%; under `CN1CCN(c2ccc(Cl)cc2NC(=O)c2cccc(S(=O)(=O)N(C)C)c2)CC1`, 1%.
The same measure for `COc1ccccc1C(=O)Nc1ccc(N2CCN(S(C)(=O)=O)CC2)cc1`: 0%.
